FadD28 FP inh = inhibitors of FadD28 bisubstrate probe binding, primary screen, biochemical, fluorescence polarization, single point; Mycobacterium tuberculosis FadD28 fatty-acid-AMP ligase; inhibition, % at 12.5 µM; hit rate 0.22% among 360,000; AID 588549, 2011; in the data active = inhibition above about 8.5%, passing the limit was not always enough
FBA Mtb inh = Mtb FBA enzyme inhibitors, primary screen, biochemical, fluorescence, strain H37Rv; hit rate 2.3% among 360,000; AID 588726, 2011; Fructose-bisphosphate aldolase (Mycobacterium tuberculosis (strain ATCC 25618 / H37Rv)), …; purified M. tuberculosis FBA, fluorescence read-out; inhibition, % at 1 µM; in the data active = inhibition above about 27%;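 also: 0% = vehicle and 100% = reference inhibitor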
Target sequence (P9WQA3 whole entry, looked up): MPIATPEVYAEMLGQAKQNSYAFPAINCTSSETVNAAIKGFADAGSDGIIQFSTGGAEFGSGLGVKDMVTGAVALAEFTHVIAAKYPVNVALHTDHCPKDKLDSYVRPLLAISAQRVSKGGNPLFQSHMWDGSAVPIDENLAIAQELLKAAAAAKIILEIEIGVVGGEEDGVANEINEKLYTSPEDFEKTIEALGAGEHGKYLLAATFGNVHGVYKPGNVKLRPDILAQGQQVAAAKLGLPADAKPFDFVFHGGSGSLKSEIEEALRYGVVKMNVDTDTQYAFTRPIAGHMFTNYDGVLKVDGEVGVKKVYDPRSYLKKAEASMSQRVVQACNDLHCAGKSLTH
BioA inh = M. tuberculosis BioA enzyme inhibitors, primary screen, biochemical, plate reader, single point, HTS | 7,8-diaminopelargonic acid synthase BioA (Mycobacterium tuberculosis) | purified M. tuberculosis BioA enzyme | inhibition, % at 9.99 µM | hit rate 0.096% among 360,000 | AID 602481, 2012; in the data active = inhibition above about 40%
GDH-TPI counter = GDH-TPI coupling enzyme inhibitors, primary screen, artefact control for M. tuberculosis FBA inhibitor project, biochemical, absorbance, full deck. GDH-TPI coupled enzyme counterscreen, NADH absorbance. inhibition, % at 4.8 µM. hit rate 1.2% among 360,000. AID 588335, 2011; in the data active = inhibition above about 30%;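 also: 0% = DMSO wells and 100% = wells lacking the enzyme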
Mtb hypoxia rep = PubChem AID 1159583. M. tuberculosis hypoxia-regulated fluorescent reporter, fluorescence. fluorescence inhibition, % (concentration not given with the values). hit rate 0.1% among 300,000; in the data active = fluorescence inhibition mostly above about 23%, no sharp cut-off; inactive = mostly below about 17%
The depositor's hits bear a star. Rows were chosen to be rich in hits. Some 2.9% of all compounds tested hit in one or more screens of this group.

How did CN(C)CCCNc1c2ccccc2nc2ccccc12 do in these assays?
FadD28 FP inh: -1; FBA Mtb inh: 177*; BioA inh: 0; GDH-TPI counter: 7; Mtb hypoxia rep: 9

What do the screens show for `CC(=NCc1cccc(Cl)c1)c1nc(-c2ccco2)oc1O`?
FadD28 FP inh: -2; FBA Mtb inh: -3; BioA inh: 7; GDH-TPI counter: 34*; Mtb hypoxia rep: -1

How did Cc1ccc2nc3c(cc(C(=O)NC4CCS(=O)(=O)C4)n3Cc3ccccc3)c(=O)n2c1 (stereo not given) do in these assays?
FadD28 FP inh: 1; FBA Mtb inh: active; BioA inh: 4; GDH-TPI counter: 26; Mtb hypoxia rep: 5

What do the screens show for `Cc1cc2oc(=O)cc(CN3CCOCC3)c2c(C)c1Cl`?
FadD28 FP inh: -1; FBA Mtb inh: 137*; BioA inh: 0; GDH-TPI counter: -6; Mtb hypoxia rep: 10

What do the screens show for `CCOc1ccc(-c2cc(C)[n+](CCc3ccc(OC)c(OC)c3)c(-c3ccc(OCC)cc3)c2)cc1`?
FadD28 FP inh: 1; FBA Mtb inh: -1; BioA inh: 10; GDH-TPI counter: 31*

What do the screens show for `Nc1nnc(/C=C/c2cccc([N+](=O)[O-])c2)s1`?
FadD28 FP inh: -2; FBA Mtb inh: 0; BioA inh: -2; GDH-TPI counter: 44*; Mtb hypoxia rep: 0

How did Cc1noc(C)c1S(=O)(=O)Nc1ccc2c(c1)C(=O)N([C@@H](C)CO)C[C@H](C)[C@@H](CN(C)Cc1ccncc1)OCCCC[C@@H](C)O2 do in these assays?
BioA inh: -1

What do the screens show for `N#Cc1nc(-c2ccc(F)cc2)oc1N1CCC(C(N)=O)CC1`?
FadD28 FP inh: -1; FBA Mtb inh: active; BioA inh: -1; GDH-TPI counter: 19; Mtb hypoxia rep: 4

How did O=C(NNC(=S)Nc1ccc(Br)cc1)c1ccc(N2CCOCC2)c([N+](=O)[O-])c1 do in these assays?
FadD28 FP inh: 4; FBA Mtb inh: 5; BioA inh: 1; GDH-TPI counter: 27; Mtb hypoxia rep: -4

How did COc1ccc(C=NNC(=O)c2cc(C3CC3)[nH]n2)cc1OC do in these assays?
Mtb hypoxia rep: 5

How did O=[N+]([O-])c1cccc(-c2ccc(/C=N/NC(=S)Nc3ccccc3)o2)c1 do in these assays?
FadD28 FP inh: 0; FBA Mtb inh: 1; BioA inh: -3; GDH-TPI counter: 34*

How did O=C(CON=C1CCCc2nonc21)Nc1ccc(Br)cc1 do in these assays?
Mtb hypoxia rep: 9

How did COc1ccc(-n2nc(C(=O)NCC(=O)NC3CCCC(C)C3C)c3ccccc3c2=O)c(OC)c1 (stereo not given) do in these assays?
FadD28 FP inh: -4; FBA Mtb inh: 1; BioA inh: 5; GDH-TPI counter: -4; Mtb hypoxia rep: 35*

Results for CCCNC(=O)N1C[C@H](C)[C@@H](OC)CN(C)C(=O)c2cc(NC(C)=O)ccc2OC[C@@H]1C ?
BioA inh: 0

Results for Cc1cc(=O)oc2c(CN3CCOCC3)c(O)ccc12 ?
FadD28 FP inh: -1; BioA inh: 9; GDH-TPI counter: 38*; Mtb hypoxia rep: 6

Results for COc1cc(N/C=C(\C(C)=O)c2ccccc2)cc(OC)c1 ?
FadD28 FP inh: -2; FBA Mtb inh: -3; GDH-TPI counter: 44*

Results for Cc1cc2cc3c(C)cc(=O)oc3c(C)c2o1 ?
FadD28 FP inh: 2; FBA Mtb inh: 6; BioA inh: -1; GDH-TPI counter: -1; Mtb hypoxia rep: 13

Results for COc1cccc(S(=O)(=O)Nc2ccc3c(c2)[C@H]2C[C@H](CC(=O)O)O[C@@H](CO)[C@H]2O3)c1 ?
BioA inh: -1

Results for O=c1[nH]c(/C=C\c2ccc(O)c(O)c2)nc(O)c1[N+](=O)[O-] ?
FadD28 FP inh: 0; FBA Mtb inh: -6; BioA inh: -2; GDH-TPI counter: 30

How did CN1CCCCN2[C@H](C1)[C@H](c1ccc(-c3cccnc3)cc1)[C@@H]2CO do in these assays?
BioA inh: -2

How did CNC[C@H]1Oc2ccc(NC(=O)C3CC3)cc2C(=O)N([C@H](C)CO)C[C@H]1C do in these assays?
BioA inh: -4

Results for Cc1nc2ccccn2c1C(=O)N/N=C/c1ccc(CNC(=O)C(=O)Nc2ccccc2)o1 ?
FadD28 FP inh: -1; FBA Mtb inh: 0; GDH-TPI counter: 38*

Results for O=C(Cc1ccccc1)c1ccc(N2CCOCC2)cc1 ?
FadD28 FP inh: 0; FBA Mtb inh: 6; GDH-TPI counter: 37*

What do the screens show for `CCOc1ccc(Br)cc1C(=O)NN=Cc1cccnc1`?
Mtb hypoxia rep: 10

Results for Cc1ccc(C(=O)N/N=C/c2ccc(N3CCOCC3)cc2)c(C)c1 ?
FadD28 FP inh: -2; FBA Mtb inh: 1; GDH-TPI counter: 34*

How did NS(=O)(=O)c1ccc(N2N=C(c3ccccc3)CC2c2cccc(Br)c2)cc1 (stereo not given) do in these assays?
FadD28 FP inh: -1; FBA Mtb inh: active; BioA inh: -2; GDH-TPI counter: 27; Mtb hypoxia rep: -12

What do the screens show for `COc1ccc(NC(=O)N2C[C@@H](O)COC[C@H]3O[C@@H](CC(=O)NCc4ccncn4)CC[C@@H]32)cc1`?
BioA inh: 5

How did CON=C(CNC(=O)c1ccc(F)cc1)c1ccc(Cl)cc1 do in these assays?
Mtb hypoxia rep: -10

What do the screens show for `O=C(CC1S/C(=N/N=Cc2cccs2)NC1=O)Nc1ccccc1F` (stereo not given)?
Mtb hypoxia rep: 2

Results for CCN(C(=O)CN1C(=O)S/C(=C\c2ccc(F)cc2)C1=O)C1CCS(=O)(=O)C1 (stereo not given) ?
FadD28 FP inh: 1; FBA Mtb inh: -1; BioA inh: -1; GDH-TPI counter: 36*; Mtb hypoxia rep: 0

Results for C[C@H]1CN([C@@H](C)CO)C(=O)c2cccc(NS(C)(=O)=O)c2O[C@@H]1CN(C)CC1CCCCC1 ?
BioA inh: 0

How did O=C(NN=Cc1ccc2c(c1)OCO2)c1ccccc1 do in these assays?
FadD28 FP inh: -2; FBA Mtb inh: -1; BioA inh: 1; GDH-TPI counter: 38*; Mtb hypoxia rep: 13

How did CCCC(=O)Nc1cccc(Oc2ccc3c(c2)C(=O)NC3=O)c1 do in these assays?
FadD28 FP inh: 0; FBA Mtb inh: 1; BioA inh: 13; GDH-TPI counter: 9; Mtb hypoxia rep: 18

What do the screens show for `Cc1ccc(S(=O)(=O)CC(=O)c2ccccc2)cc1`?
FadD28 FP inh: -3; FBA Mtb inh: 0; GDH-TPI counter: 5

How did O=C(NN=C/C=C/c1ccccc1)c1cccc(Br)c1 do in these assays?
Mtb hypoxia rep: 5

Screening data: PubChem BioAssay, several laboratories
